Source: PubChem BioAssay
This is a sample that favours compounds with a hit; in the whole collection about 7.9% have one here.
FMDV inh: foot and mouth disease virus antiviral activity; FMDV antiviral cell-based qHTS; Potency, µM (top dose mostly 57.9 µM), most hits filed as inhibitors; 410,000 tested, 1.2% active; AID 1159524; calls by dose curve; tested in HEK293T cells; note: read-out not given here; nearly all actives have a fitted effect of over 45% in size
Lassa entry inh: Lassa virus entry inhibition | Lassa virus pseudotype entry inhibition, cell reporter | 300,000 tested, 1.2% active | Potency, µM (top dose mostly 37.9 µM), actives largely listed as inhibitors; calls by dose curve; tested in HEK293 cells; note: nearly all actives have a fitted effect of over 50% in size
HCV inh: HCV inhibition | Huh7.5.1 HCVcc-Cre infection, luciferase reporter, 44 h | Potency, µM (doses to about 41.8 µM), hits mostly inhibitors | 340,000 tested, 3.4% active; active = well fitted inhibition curve with a large enough effect; inconclusive = small, poorly fitted or top-dose-only effect, or another doubt; inactive = no such curve, though single readings can be large or run the other way
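After 44 h co-culture of compound, cells and HCVcc-Cre (~0.5 moi), substrate is added for 15 min at room temperature and luciferase measured over 15 sec. Cells were seeded at 1,000/well and pre-cultured 4 h.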
Marburg entry inh: Marburg virus entry inhibition; 300,000 tested, 1.8% active; Marburg virus pseudotyped entry inhibition, cell reporter; Potency, µM (series often up to 37.8 µM), hits mostly inhibitors; calls by dose curve; tested in HEK293 cells
HCMV inh: human cytomegalovirus inhibition | HFF cells, HCMV-luciferase reporter, 72 h; hits give low values | activity change, negative = inhibition, % at 57.5 µM | 410,000 tested, 4.5% active; in the data active = activity change below about -60%; inconclusive = no clear call, values can overlap the other calls; inactive = above about -39%
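Luciferase read-out from HCMV-luciferase-infected HFFs (MOI 1 PFU/cell) 72 h post infection at 37C; compounds added after 16 h cell attachment; activity normalized between buffer-only basal and Salinomycin (10uM) inhibitor controls.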
Large screens that a line does not name were inactive.

COc1ccccc1C(OC(=O)c1ccco1)C(=O)NCc1ccc(F)cc1 (stereo not drawn)	none
Cc1cccc(N(CC(=O)N2CCCC2)S(C)(=O)=O)c1	none (no result: Lassa entry inh, Marburg entry inh)
COc1cccc(C(=O)Oc2cc3c4c(c2)C(C)=CC(C)(C)N4C(=O)C3=O)c1	Lassa entry inh inconclusive, HCV inh inconclusive, Marburg entry inh inconclusive, HCMV inh -77 (no result: FMDV inh)
COc1cc(OC)c(CN2CCCCCCC2)cc1Br	none
CCOC(=O)c1cnc2c(C)c(Cl)ccc2c1N1CCOCC1	HCV inh inconclusive (no result: Lassa entry inh, Marburg entry inh)
C#Cc1cccc(C(=O)N2CCCC(C(=O)c3ccc(OC)cc3C)C2)c1 (stereo not drawn)	none
CSc1ccc(CCNC(=O)C2CCCN(S(=O)(=O)N(C)c3ccc(F)cc3)C2)cc1 (stereo not drawn)	FMDV inh 35µM, HCMV inh inconclusive (no result: HCV inh, Marburg entry inh)
CC(C)OCCCNC(=O)C1CCN(S(=O)(=O)c2ccc3nc4c(c(C(=O)O)c3c2)CCCCC4)CC1	none (no result: Lassa entry inh, Marburg entry inh)
N#CC1=C(N)NC(SCc2ccc(Br)cc2)=C(C#N)C12CCCCC2	none (no result: Lassa entry inh, Marburg entry inh)
O=C1/C(=C/c2ccncc2)SC(=S)N1Cc1ccccc1	FMDV inh inconclusive, Marburg entry inh 11µM, HCMV inh -73
CN1CCCN(C(=O)CSc2nc3cccnc3n2C)CC1	none (no result: FMDV inh, Lassa entry inh, HCV inh, Marburg entry inh)
c1ccc(Nc2ncnc3ccc(-c4ccc5c(c4)OCO5)cc23)cc1	none (no result: Lassa entry inh, HCV inh, Marburg entry inh, HCMV inh)
COc1ccccc1NC(=S)N(Cc1ccccn1)Cc1ccccc1Cl	Marburg entry inh inconclusive, HCMV inh -63.2
CC(C)Oc1ccc(CNC(=O)c2cc3cccc4c3n2CC(C)S4)cc1 (stereo not drawn)	none (no result: HCV inh, Marburg entry inh)
CCC(C)NC(=S)Nc1ccc(C(=O)OC)cc1 (stereo not drawn)	HCV inh inconclusive, HCMV inh -85
COc1ccc(-c2cc(C3CC3)nc(SCC(=O)c3cccs3)c2C#N)cc1	HCV inh inconclusive
Cc1ccc(Sc2ccc(N3CCCC(C(=O)Nc4ccc(F)cc4F)C3)nn2)cc1 (stereo not drawn)	Lassa entry inh 0.891µM, Marburg entry inh inconclusive (no result: HCV inh)
CC(=O)N1CCN(c2c(F)c(F)c(C(F)(F)F)c(F)c2F)CC1	FMDV inh inconclusive, Marburg entry inh inconclusive, HCMV inh -61
CCn1cc(C(=O)O)c(=O)c2cc(F)c(N/N=C/c3ccccc3[N+](=O)[O-])cc21	FMDV inh 20µM, Lassa entry inh inconclusive, HCMV inh -71
S=C(NCC1CCCO1)Nc1ccc(Nc2ccccc2)cc1 (stereo not drawn)	HCV inh inconclusive, HCMV inh -69
Cc1cccc(CSc2nc3c(c(=O)[nH]2)C(c2cccc(O)c2)CC(=O)N3)c1 (stereo not drawn)	Marburg entry inh inconclusive (no result: HCV inh)
COc1cccc(-c2nn(C)c3sc(C(=O)NCc4ccc(C)o4)cc23)c1	Lassa entry inh inconclusive, HCV inh 2.8µM, Marburg entry inh inconclusive
O=C(COC(=O)CCc1ccc(S(=O)(=O)N2CCCCC2)cc1)Nc1cccc2ccccc12	HCMV inh -106.3
O=C(Nc1ncc([N+](=O)[O-])s1)c1ccc2c(c1)OCO2	FMDV inh 3.16µM, Lassa entry inh inconclusive, Marburg entry inh 1.58µM, HCMV inh -92.9
CCN(CC)c1nc2c(S(=O)(=O)c3cccc(Cl)c3)nnn2c2ccsc12	HCMV inh -61.1 (no result: HCV inh, Marburg entry inh)
OC(CNCCN1CCNCC1)Cc1ccccc1 (stereo not drawn)	none
COC(=O)C1CCCCN1Cc1ccc2c(c1)CN(C(=O)c1cc(C)nc3cc(F)ccc13)CCO2 (stereo not drawn)	none (no result: Lassa entry inh, HCV inh, Marburg entry inh, HCMV inh)
COc1cc2c(cc1OC)CN(c1ccc(-c3ccccc3OC)nn1)CC2	FMDV inh 35µM, Lassa entry inh inconclusive, HCV inh inconclusive, Marburg entry inh inconclusive (no result: HCMV inh)
Cc1ccc(NC(=O)N2CCN(c3cc(-c4noc(C)n4)ccc3C)CC2)c(C)c1	Lassa entry inh inconclusive (no result: HCV inh, Marburg entry inh)
COC(=O)c1ccc(NC(=O)c2cc(-c3ccccn3)nc3ccccc23)cc1	none
O=C(NCc1ccccc1)C(c1ccccc1)N(Cc1ccc2c(c1)OCO2)C(=O)Cc1cccs1 (stereo not drawn)	Lassa entry inh 13µM, HCV inh inconclusive, Marburg entry inh inconclusive
CCc1nc(SCc2ccc(OCC(C)C)cc2)n[nH]1	Lassa entry inh inconclusive, HCV inh inconclusive, Marburg entry inh 7.9µM, HCMV inh inconclusive
CC[C@]12C=CCN3CCC4(c5cc(Br)c(OC)cc5N(C)C4[C@@](O)(C(=O)OC)[C@@H]1OC(C)=O)C32 (stereo partly drawn)	none
Cc1ccc2c(c1)C(=O)C(=O)N2Cc1ccc(Br)cc1	HCV inh inconclusive, HCMV inh -76 (no result: Lassa entry inh, Marburg entry inh)
CCOC(=O)c1ccc(NC(=S)NCCc2ccc(F)cc2)cc1	FMDV inh inconclusive, HCV inh 11µM
Cc1cc(C(=O)CSc2nncs2)c(C)n1-c1c(C)n(C)n(-c2ccccc2)c1=O	none (no result: FMDV inh)
O=C(NC1CCCC1)C(c1ccccc1F)N(C(=O)c1ccco1)C1CCCC1 (stereo not drawn)	HCV inh inconclusive
COc1ccc(Br)cc1CSC(=N)N	HCV inh inconclusive, Marburg entry inh 13µM, HCMV inh inconclusive
Cc1cnc(NC(=O)c2sc3ccccc3c2Cl)s1	Lassa entry inh inconclusive, Marburg entry inh inconclusive
CCOC(=O)c1c(S(=O)(=O)NCC(C)c2ccccc2)c(C)n(C)c1C (stereo not drawn)	none (no result: Lassa entry inh, Marburg entry inh)
COc1ccc(N(C(=O)Cc2cccs2)C(C(=O)NC2CCCC2)c2ccncc2)cc1 (stereo not drawn)	none (no result: Lassa entry inh)
CCn1c(SCC(=O)Nc2ccc3c(c2)OCCO3)nnc1-c1ccccn1	none
COc1cc(C#Cc2c(-c3cncn3C)n(C)c3ccc(-c4cc(OC)c(OC)c(OC)c4)cc23)cc(OC)c1	HCV inh 11µM (no result: Lassa entry inh, Marburg entry inh)
Cc1ccc(CS(=O)(=O)CCC(=O)NCCc2ccccc2)cc1	Lassa entry inh inconclusive, HCV inh 5.6µM
Cc1ccc(C2CC(c3ccccc3)=NN2C(=S)Nc2ccccc2)o1 (stereo not drawn)	Lassa entry inh 4µM, HCV inh inconclusive, Marburg entry inh inconclusive
COC(=O)c1ccccc1NC(=O)CCS(=O)(=O)c1nc(-c2ccc3c(c2)OCO3)cc(C(F)(F)F)n1	FMDV inh inconclusive, HCMV inh -70 (no result: HCV inh)
Cc1cc(S(=O)(=O)N2CCN(c3ccccc3F)CC2)ccc1-n1cnnn1	FMDV inh inconclusive, HCV inh inconclusive, Marburg entry inh inconclusive, HCMV inh -77
O=[N+]([O-])c1ccc(N/N=C/c2sc(N3CCOCC3)nc2-c2ccccc2)c(S(=O)(=O)Nc2ccccc2Cl)c1	FMDV inh inconclusive, HCV inh 3.55µM, HCMV inh inconclusive (no result: Lassa entry inh, Marburg entry inh)
C[C@@H](NC(=O)c1nc[nH]c1C(=O)NCc1ccccc1)c1ccccc1	none (no result: Lassa entry inh, Marburg entry inh)
Cc1cc(C)cc(NC(=O)/C=C/c2ccc([N+](=O)[O-])s2)c1	HCV inh inconclusive, HCMV inh -91.6
CN1CCN(c2ncnc3c2ncn3[C@H]2CN(Cc3ccc(-c4ccccc4)cc3)C[C@@H](CO)O2)CC1	none (no result: Lassa entry inh, HCV inh, Marburg entry inh)
CC(CCN1C(Nc2ccccc2)=NC[C@@H]1Cc1ccccc1)c1ccccc1 (stereo partly drawn)	HCMV inh -61 (no result: Lassa entry inh, Marburg entry inh)
Cc1ccc(OCC(O)Cn2c(=N)n(Cc3ccccc3)c3ccccc32)cc1 (stereo not drawn)	Lassa entry inh inconclusive, HCV inh inconclusive, Marburg entry inh inconclusive, HCMV inh -74.2
CCOC(=O)c1ccc(NC(=S)NNC(C)(C)C)cc1	HCMV inh -74 (no result: Lassa entry inh)
CCOc1ccc(Cc2nnc(SCC(=O)c3ccc(OC)cc3)o2)cc1	FMDV inh inconclusive, Lassa entry inh inconclusive, HCV inh 8.9µM
